According to PubChem BioAssay (NCI):
About 83,000 compounds went through this panel and 20% of them were active in at least one assay; those are over-represented in the sample as a whole.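 Treatment: one concentration, 48 hours, 96-well format. Scoring: percent growth, with anything below 10 considered active.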 Unmarked numbers belong to inactive results. Activity calls are given as the source filed them.

Key:
Assay in all cases: NCI-60 one-dose screen, 48 h (100 = growth as untreated, 0 = no growth, -100 = all killed)
Details in all cases: 10 µM unless noted
SK-MEL-2 melanoma = test system: SK-MEL-2 melanoma
EKVX NSCLC = test system: EKVX NSCLC
SN12C renal = test system: SN12C renal
UO-31 renal = test system: UO-31 renal
TK-10 renal = test system: TK-10 renal
CAKI-1 renal = test system: CAKI-1 renal
A498 renal = test system: A498 renal
CCRF-CEM leukemia = test system: CCRF-CEM leukemia
MOLT-4 leukemia = test system: MOLT-4 leukemia
SR leukemia = test system: SR leukemia
RPMI-8226 leukemia = test system: RPMI-8226 leukemia
OVCAR-8 ovarian = test system: OVCAR-8 ovarian
OVCAR-5 ovarian = test system: OVCAR-5 ovarian
OVCAR-4 ovarian = test system: OVCAR-4 ovarian
SK-OV-3 ovarian = test system: SK-OV-3 ovarian
IGROV1 ovarian = test system: IGROV1 ovarian
OVCAR-3 ovarian = test system: OVCAR-3 ovarian
HS 578T breast = test system: HS 578T breast
NCI/ADR-RES ovarian = test system: NCI/ADR-RES ovarian
ACHN renal = test system: ACHN renal

SMILES	growth (SK-MEL-2 melanoma)	growth (EKVX NSCLC)	growth (SN12C renal)	growth (UO-31 renal)	growth (TK-10 renal)	growth (CAKI-1 renal)	growth (A498 renal)	growth (CCRF-CEM leukemia)	growth (MOLT-4 leukemia)	growth (SR leukemia)	growth (RPMI-8226 leukemia)	growth (OVCAR-8 ovarian)	growth (OVCAR-5 ovarian)	growth (OVCAR-4 ovarian)	growth (SK-OV-3 ovarian)	growth (IGROV1 ovarian)	growth (OVCAR-3 ovarian)	growth (HS 578T breast)	growth (NCI/ADR-RES ovarian)	growth (ACHN renal)
COc1ccc(NC(=O)CSc2nc(-c3ccc(OC)c(OC)c3)cc(-c3cc(OC)c(OC)c(OC)c3)n2)cc1	89%	108%	93.9%	35.4%	96.8%	83.8%	99.8%	101%	84.8%	104%	78.2%	94.2%	99.1%	106%	109%	122%	114%	90.8%	98.7%	–
CN(C)CCN1C(=O)c2ccc3c4c(ccc(c24)C1=O)C(=O)N(CCN=C=S)C3=O	-75% (active)	-95.2% (active)	-89.5% (active)	-95.4% (active)	-95.3% (active)	-80% (active)	-97.8% (active)	-50.6% (active)	-52.2% (active)	-39.7% (active)	-45% (active)	-88.7% (active)	–	-94.3% (active)	-97% (active)	-64.3% (active)	-96.5% (active)	-6.37% (active)	-57.3% (active)	–
COc1ccccc1CNCCCN1C(=O)c2ccc3c4c(ccc(c24)C1=O)C(=O)N(CCCNCCCCNCCCN)C3=O	-54.6% (active)	-41% (active)	-32.8% (active)	-1.99% (active)	-10.1% (active)	7.3% (active)	-58.1% (active)	-19.1% (active)	-28.4% (active)	-27.1% (active)	-9.27% (active)	4.19% (active)	–	-73.8% (active)	9.93% (active)	-2.75% (active)	-96.8% (active)	-25.1% (active)	4.5% (active)	–
C=C(C)[C@@H]1C[C@@H]2Cc3cc(Cl)ccc3N1O2	130%	84.7%	102%	100%	–	95.9%	96.3%	-70.8% (active)	–	90.5%	83.2%	108%	83.5%	89.4%	108%	120%	116%	95.9%	100%	99%
CCCCCCCCCCCCCCCCCCNC(=O)[C@H]1CSC(c2ccc(OC)cc2O)N1 (stereo partly drawn)	75.6%	102%	14.3%	53.5%	–	89.8%	81.3%	6.93% (active)	17.3%	9.44% (active)	73.4%	12%	56%	84.6%	96.4%	–	80.3%	55%	70.8%	88.1%
COc1cc(/C=C/C(=O)c2cccc(-n3cc(-c4cc(OC)c(OC)c(OC)c4)[nH]c3=O)c2)cc(OC)c1OC	-2.34% (active)	51.6%	11.5%	6.2% (active)	–	-24.2% (active)	76.4%	-1.54% (active)	-16% (active)	-12.7% (active)	-46.4% (active)	6.44% (active)	28.4%	23.2%	49.6%	–	-39% (active)	62.4%	10.5%	-57.6% (active)
Cc1c(C(N)=O)sc2c1c(=O)n(Cc1ccccc1)c1nnc(Nc3ccccc3)n21	103%	94.1%	99.2%	67.9%	–	82%	110%	–	–	–	148%	89.2%	104%	117%	99.1%	–	115%	–	103%	96.4%
Nc1ncnc2c1c(-c1ccc(Oc3ccccc3)cc1)nn2C[C@@H]1SSC[C@@H]1O	-57.5% (active)	25.2%	37.1%	13.7%	–	–	43.8%	-15% (active)	-38.1% (active)	-37.4% (active)	51.5%	69.9%	78.3%	44.6%	3.68% (active)	-6.92% (active)	3.23% (active)	56.6%	61.3%	23.6%
CN(C)CCCC(C#N)c1ccccc1 (stereo not drawn)	109%	118%	101%	104%	100%	117%	107%	–	91.6%	96.2%	108%	112%	117%	113%	107%	132%	117%	121%	108%	–
CCN(CC)c1ccc2[nH]c3c(C(N)=O)cc(=O)c(=O)c=3oc2c1	-19.4% (active)	-10.4% (active)	-4.55% (active)	-28.8% (active)	–	–	46.2%	–	1.5% (active)	–	-1.62% (active)	0.295% (active)	15.1%	2.07% (active)	19.9%	-44.4% (active)	-35.9% (active)	2.92% (active)	-0.316% (active)	-8.77% (active)
CNc1ccc(Br)c2c1C(=O)c1ccccc1C2=O	129%	115%	102%	86.1%	–	100%	93.3%	86.1%	94.7%	101%	87.8%	105%	111%	100%	112%	99.1%	121%	107%	103%	104%
C=C1CCC2C3(C)COC(c4c(OC)cccc4OC)OC3CCC2(C)C1C/C=C1/C(=O)OCC1O (stereo not drawn)	50%	96.5%	28.2%	46.2%	–	172%	102%	-33.1% (active)	51.4%	34.7%	-53.5% (active)	29.5%	49.3%	41.3%	71.6%	26.9%	–	–	30.9%	66%
COP(=O)(OC)/C(=N\NS(=O)(=O)c1ccc(C)cc1)c1ccccc1	110%	97.7%	105%	92.6%	–	62.1%	92.4%	124%	103%	–	109%	106%	91%	–	91.7%	–	103%	123%	95.8%	101%
CC(C)(C)n1cc(-c2ccnc(NCCCNS(=O)(=O)c3ccc(F)cc3)c2)c(-c2cccc(O)c2)n1	52.2%	49.8%	53.4%	59.4%	–	55%	59%	35.7%	34.2%	13.8%	–	51.5%	65%	53.9%	83.8%	51.1%	56.1%	52.4%	53%	38.2%
COc1ccc(/C=C2\Oc3cc(OCCCN4CCCC4)ccc3C2=O)c(OC)c1	103%	96.1%	91.8%	74.9%	–	–	–	11.9%	32.7%	-26.5% (active)	66.9%	80%	100%	90.3%	110%	88.2%	97.4%	94.5%	91%	91.4%
O=C(NCCCNc1nccc(-n2ccc3cccnc32)n1)c1c(F)cccc1F	114%	93.4%	99.4%	92%	–	86.3%	103%	101%	99.2%	99.2%	–	107%	98.9%	94.9%	116%	97.6%	109%	103%	99.4%	94.6%
Fc1ccc(Nc2ncnc3ccc(-c4cnc5[nH]ccc5c4)cc23)cc1Cl	29.9%	14.8%	-14.2% (active)	-73.8% (active)	–	–	77.4%	40%	45.6%	-26.1% (active)	-17.9% (active)	-28% (active)	8.66% (active)	-61% (active)	15.3%	-37.8% (active)	-73.7% (active)	-12.6% (active)	14%	-66.7% (active)
